The sample as a whole holds a higher share of hits than the screen did.
TDP1 cell noCPT: qHTS for Inhibitors of human tyrosyl-DNA phosphodiesterase 1 (TDP1): qHTS in cells in absence of CPT | DT40 Tdp1-/- hTDP1 cells, no CPT, ATP luminescence, 48 h | Potency, µM (series often up to 46.2 µM), inactives show at the highest dose activity change, negative = growth inhibition, most hits filed as inhibitors | 420,000 tested, 15% active; further: potency means the concentration at half of the fitted maximal effect; nearly all actives have a fitted effect of over 55% in size
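No-CPT arm: Tdp1-/-;hTDP1 DT40 cells (400/well) plus compounds, incubated ≥48 hr at 37 °C. Readout CellTiter-Glo luminescence.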
HT1080NT lethal: kills 2HG-producing HT-1080-NT fibrosarcoma cells. Potency, µM (series often up to 46.1 µM), for inactives: at the highest dose activity, negative = less viability, hits mostly cytotoxic. HT-1080-NT fibrosarcoma viability, CellTiter-Glo ATP luminescence, 48 h. 360,000 tested, 1.6% active;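 further: NT is the 2HG producing partner of a matched IDH1 knockdown line; potency means the concentration at half of the fitted maximal effect; 0% = DMSO-treated cells and -100% = media-only wells without cells; nearly all actives have a fitted effect of over 55% in size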
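Viability of the 2HG-overproducing fibrosarcoma line after 48 hours of compound exposure at 37 degrees C was determined by luminescence with CellTiter-Glo, and concentration-effect curves were then fitted and categorized.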
IL1B secr inh: blocks inflammasome-driven IL-1 beta release. THP-1 LPS/ATP IL-1B secretion, AlphaLISA, 16 h; stronger effect = lower value. activity change, % at 57.5 µM. 360,000 tested, 4.7% active. AID 743279; in the data active means activity change below about -50%; inconclusive means mostly about -30% to -49%
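Secreted IL-1B measured by AlphaLISA bead assay after 16 h compound exposure of THP-1 cells; compounds (final up to 57.5 uM) added 1 h before LPS (250 ng/mL) and ATP (1.25 mM) stimulation; lower signal means less secretion.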
HT1080 IDH1KD tx: kills HT-1080 cells with IDH1 knockdown; Potency, µM (series often up to 46.1 µM), for inactives: top-dose activity, negative = toxicity, actives largely listed as cytotoxic; AID 686971; HT-1080 IDH1 knockdown viability, ATP luminescence, 48 h; 360,000 tested, 2% active;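 further: potency means the concentration at half of the fitted maximal effect; 0% = DMSO wells and -100% = cell-free medium wells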
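HT-1080-IDH1KD cells (IDH1 knocked down), 750/well in RPMI with 5% FBS, treated with compound 48 h at 37 degrees C. Viability by CellTiter-Glo luminescence, normalised to DMSO and no-cell wells; concentration-response curves classed.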
12-LOX inh: ALOX12 (human) lipoxygenase inhibition; P18054; purified 12hLO, xylenol orange hydroperoxide absorbance; Potency, µM (doses to about 108 µM), for inactives: at the top dose activity change, negative = inhibition, actives largely listed as inhibitors; 580,000 tested, 1.1% active; AID 1671190; further: potency means the concentration at half of the fitted maximal effect
Target sequence (P18054 whole entry, looked up): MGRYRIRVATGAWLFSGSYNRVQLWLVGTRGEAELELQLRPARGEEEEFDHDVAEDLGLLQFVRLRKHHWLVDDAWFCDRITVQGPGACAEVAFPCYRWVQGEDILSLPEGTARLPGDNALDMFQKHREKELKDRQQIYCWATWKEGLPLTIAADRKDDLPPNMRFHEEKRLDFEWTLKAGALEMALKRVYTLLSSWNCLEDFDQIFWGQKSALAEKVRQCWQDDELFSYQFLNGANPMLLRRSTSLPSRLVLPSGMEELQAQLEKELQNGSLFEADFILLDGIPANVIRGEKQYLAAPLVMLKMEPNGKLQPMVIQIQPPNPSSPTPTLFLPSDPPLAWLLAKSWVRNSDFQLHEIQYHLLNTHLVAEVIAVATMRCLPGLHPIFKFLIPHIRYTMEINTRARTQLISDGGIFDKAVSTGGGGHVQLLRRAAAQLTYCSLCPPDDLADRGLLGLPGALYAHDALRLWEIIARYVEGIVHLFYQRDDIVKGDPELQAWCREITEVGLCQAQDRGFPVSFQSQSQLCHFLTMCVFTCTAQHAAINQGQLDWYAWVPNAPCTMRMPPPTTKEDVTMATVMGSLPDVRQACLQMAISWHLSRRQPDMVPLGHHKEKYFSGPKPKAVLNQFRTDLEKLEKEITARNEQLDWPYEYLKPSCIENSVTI
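Purified human 12hLO at 150 nM in 25 mM Hepes, 0.01% Triton X-100, pH 7.0, preincubated 15 min at room temperature with compound. Reaction started with 40 uM arachidonic acid, 30 min at room temperature. Hydroperoxide measured by Fe-xylenol orange, 573/405 nm absorbance ratio.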
DT40 TDP1 CPT: DT40-hTDP1 cell growth loss with CPT. chicken DT40 Tdp1-/-;hTDP1 cells + 20 nM CPT, ATP luminescence, 48 h. Potency, µM (titrated, usually from 46.2 µM), for inactives: at the top dose activity change, negative = growth inhibition, usual class: inhibitors. 420,000 tested, 12% active. AID 686979; further: potency means the concentration at half of the fitted maximal effect; nearly all actives have a fitted effect of over 55% in size
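Chicken DT40 Tdp1-/- cells complemented with human TDP1, 400 cells/well, exposed to compounds plus 20 nM camptothecin for at least 48 h at 37 C; viability read as ATP content by CellTiter-Glo luminescence.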
* marks the source's active call; other numbers are inactive results; ? = inconclusive; / = no result given; [ ] = remark or other dose. Unless noted, the call rests on the fitted dose curve; in most records, active means well fitted curve in the direction sought with a large enough effect; inconclusive means small, poorly fitted or top-dose-only effect, or another doubt; inactive means no such curve, though single readings can be large; an effect the other way counts as inactive or inconclusive. Unless noted, on the % scale 0 is the no-effect control and ±100 the full control effect.

SMILES | TDP1 cell noCPT | HT1080NT lethal | IL1B secr inh | HT1080 IDH1KD tx | 12-LOX inh | DT40 TDP1 CPT
COc1ccc(NS(=O)(=O)c2ccc(I)cc2)cc1N1CCN(C)CC1 | 30µM* | / | / | / | 161% | 27µM*
COC(=O)[C@]12C[C@H](CC(=O)N3CCN(C(=O)c4ccco4)CC3)C(=O)N(Cc3ccc4c(c3)OCO4)C1=C[C@H](COCc1ccccc1)O[C@@H]2C | / | / | / | / | -6% | /
O=C(O)c1cc2c(OCc3ccccc3)cccc2[nH]1 | / | / | / | / | -14% | /
O=C(NCc1ccccn1)c1ccc2c(c1)N(Cc1ccccc1)CCS2 | ? | -15% | -24 | -28% | 7% | ?
CCOc1ccc(NC(=O)C2CCN(c3nc4ccccc4[nH]3)CC2)cc1 | 23µM* | / | / | / | ? | ?
CCc1nc2ccc(C(=O)NCCC(C)C)cn2c1N(C)Cc1nccs1 | ? | 3% | -21 | 0% | ? | ?
COC(=O)[C@]12C[C@H](CC(=O)NCCCN3CCCC3=O)C(=O)N(Cc3ccccc3)C1=C[C@H](C(C)C)O[C@@H]2C1CC1 | / | / | / | / | 9% | /
COc1ccc([N+](=O)[O-])cc1Nc1c2ccccc2nc2ccccc12 | 2.6µM* | 5.2µM* | -29 | 5.2µM* | -86% | 2.6µM*
CC(=O)c1ccc(N2CCN(C(=S)Nc3cc(C)ccc3C)CC2)cc1 | ? | 6% | 21 | 7% | 4% | -12%
Cc1cc(C)c2c(N)c(C(=O)c3ccc(Cl)cc3Cl)sc2n1 | 18µM* | -11% | -2 | -9% | -19% | ?
Cc1ccc(C(=O)N2CCC3(CC2)NC(=O)N(c2ccccc2)N3)cc1F | / | / | / | / | 4µM* | /
CCOC(=O)c1c(NC(=O)/C=C/C(=O)O)sc(C)c1-c1ccc(C)c(C)c1 | ? | ? | -95* | ? | -28% | ?
COc1cccc(OCCCOc2ccccc2/C=N/NC(=O)c2cccc(Cl)c2)c1 | / | / | / | / | 13% | /
COc1cccc(CN[C@@H]2CCC[C@@H](C(=O)N3CCN(C)CC3)CC(=O)N(C)C2)c1 | / | / | / | / | 7%[176 µM] | /
C[C@@H]1CN([C@@H](C)CO)C(=O)Cc2cc(NC(=O)Nc3ccc(F)cc3)ccc2O[C@@H]1CN(C)Cc1ccc(Cl)c(Cl)c1 | 15µM* | 18µM* | -54* | ? | ? | ?
O=C(CSc1nc2ccccc2n1Cc1ccccc1Cl)NCc1ccccc1 | 23µM* | / | / | / | ? | 15µM*
CC(=O)c1c(C)[nH]c(C(=O)COC(=O)c2cc(C)oc2C)c1C | 2.6µM* | -3% | ? | -11% | ? | ?
C=CCn1c(=N)n(CC(=O)c2ccccc2)c2ccccc21 | ? | -2% | ? | -19% | 9% | ?
COc1ccc(-c2cc(C(=O)NCC(C)C)c3c(C4CCNC4)nn(C)c3n2)cc1 (stereo not drawn) | / | / | / | / | 8%[6.33 µM] | /
O=C(O)CCc1cc2n(n1)CCN(C(=O)Cc1ccncc1)C2 | / | / | / | / | 15% | /
Cc1ccc(CN2CCN(Cc3cnn(-c4ccc(Cl)cc4)c3)CC2CCO)o1 (stereo not drawn) | ? | -24% | -57* | -3% | ? | ?
O=C(NN=C1CCCCCC1)c1nc(-c2ccccc2)n(-c2ccccc2)n1 | / | / | / | / | 27% | /
CCOc1ccc(NC(=O)CN(C)C(=O)c2ccc(OCC(=O)N3CCOCC3)c(OC)c2)cc1OCC | 1% | 2% | 13 | 1% | 1% | 1%
COc1ccccc1N1C(=O)N(CC(=O)C(C)(C)C)c2ccccc2S1(=O)=O | ? | 16% | 6 | 6% | 0% | -22%
COc1ccc([C@H]2C[C@H](n3cc(-c4ccc(F)cc4)nn3)[C@@H](O)CN2Cc2cccs2)cc1 | -7% | 4% | 10 | 2% | -3% | 5%
SMILES | TDP1 cell noCPT | HT1080NT lethal | IL1B secr inh | HT1080 IDH1KD tx | 12-LOX inh | DT40 TDP1 CPT
O=C(CCC(=O)c1ccc(F)cc1)OCc1cc(-c2ccccc2)no1 | / | / | / | / | -15% | /
CCOCCN1CCN(C2c3ccccc3CSc3ccccc32)CC1 (stereo not drawn) | ? | ? | -74* | ? | ? | ?
Cc1ccc(C(=O)c2cn(CC(=O)Nc3ccc(C)cc3Cl)c3nc(C)ccc3c2=O)cc1 | 23µM* | / | / | / | -9% | 10µM*
O=C1CCC(=O)N1c1ccccc1-c1ccccc1 | 5% | 5% | 6 | 7% | -15% | -4%
CCS(=O)(=O)N1CCC(n2c(C)cnc2C2CC2)CC1 | / | / | / | / | 20% | /
Cc1ccc(OCC(O)CN2CCc3ccccc3C2)c(C)c1 (stereo not drawn) | ? | -10% | -1 | -7% | 0% | 26µM*
O=C([C@@H]1C[C@H](Oc2ccccc2)CN1C(=O)c1ccco1)N1CCCC1 | / | / | / | / | 17% | /
Cc1cccc(-n2ncc3c(Nc4c(C)cc(C)cc4C)ncnc32)c1 | 4.6µM* | / | / | / | -14% | 3.3µM*
COc1cccc(-c2cc3nc(-c4ccccc4)cc(=O)n3[nH]2)c1 | 2.6µM* | 1.5µM* | 88 | 1.3µM* | 0% | 2.6µM*
Cc1ccc(CN2CCN(Cc3ccncc3)CC2CCO)o1 (stereo not drawn) | ? | 13% | -8 | 16% | 9% | 4%
CNC(=O)c1cccnc1N1CC2CC(C1)[C@H]1CCCC(=O)N1C2 (stereo partly drawn) | / | / | / | / | -8% | /
Cc1cc(C)nc(SCC(=O)Nc2ccccc2[N+](=O)[O-])n1 | -15% | 4% | -1 | 4% | 25% | -1%
CCC(=O)N1CCc2sc(C(=O)NC3CCCCCC3)cc2C1 | / | / | / | / | 25% | /
C=CCn1c(O)c(C2=c3ccccc3=NC2=O)c2ccccc21 | 4.1µM* | 23µM* | 0 | 21µM* | -14% | ?
Cc1cc(C)nc(Sc2ncnc3c2oc2ccccc23)n1 | 23µM* | 6% | -18 | 1% | -17% | ?

Screens from PubChem.
